# Test results published in PubChem BioAssay AID463173 (ICCB-Longwood Screening Facility, Harvard Medical School, 2010).
# Screen size: about 52,000 compounds; about 4,300 (8.3%) were called active. Cut-off read from the data, not from the text of the source: active = survival mostly below about 52% (no sharp cut-off); inactive = mostly above about 56%. For the sample, actives were picked, then their nearest neighbours and some compounds at random.
# Tested on: DeltatarO mutant
# Experiment: S. aureus survival, RN4220 and DeltatarO strains – OD600, teichoic acid synthesis inhibitors, primary screen (AID 463173)
# Conditions: S. aureus RN4220 wild type/DeltatarO growth, OD600, 18 h, hits give low values, screened at 18.75 µg/mL (by protocol)
row,SMILES,survival
1,CCNc1ccc(-c2nc(-c3ccco3)no2)cc1[N+](=O)[O-],51% (inactive)
2,Cc1ccccc1OCC(=O)Nc1ccc(S(=O)(=O)N(Cc2ccccc2)c2ccccc2)cc1,66% (inactive)
3,CCCC12CCC(C(=O)O)(CC1)CC2,83% (inactive)
4,CCN(CC)S(=O)(=O)c1ccc(NC(=O)CN(c2ccccc2)S(=O)(=O)N(C)C)cc1,69% (inactive)
5,COc1cc(OC)c(NC(=O)C2CCCN(c3ncnc4c3nc3n4CCCCC3)C2)cc1Cl (stereo not drawn),122% (inactive)
6,Cc1ccc(C)c(N2CCN(CCCNC(=O)Cn3ncc4c([nH]c5ccccc54)c3=O)CC2)c1,94% (inactive)
7,O=C(c1ccccc1)c1ccccc1NC(=O)c1ccccc1C(=O)O,67% (inactive)
8,CCOc1ccc(-c2nnn(CC(=O)NC3CCCCC3)n2)cc1,75% (inactive)
9,O=C1Nc2ccccc2N(O)N1c1ccccc1Cl,90% (inactive)
10,COc1ccc(NC(=O)c2oc3ccccc3c2NC(=O)c2cc3ccccc3o2)c(OC)c1,72% (inactive)
11,CCOC(=O)c1c(NC(=O)c2nc(SC(C)C)ncc2Cl)sc2c1CCCC2,56% (active)
12,COc1ccccc1NC(=O)c1ncn(-c2ccccc2)n1,115% (inactive)
13,Cc1ccc(NC(=O)CN2CCCN(Cc3cc(C)ccc3C)S2(=O)=O)c(Cl)c1,81% (inactive)
14,O=C(NCc1ccccc1)C1CCCN(c2ncccn2)C1 (stereo not drawn),88% (inactive)
15,CCOc1ccc(CNCCCSc2nnnn2C)cc1OC,74% (inactive)
16,CCN(CC)Cc1ccc(C(=O)O)o1,97% (inactive)
17,Cc1cccc(NC(=O)CSc2cn(CC(=O)N3CCOCC3)c3ccccc23)c1C,64% (inactive)
18,Cn1cc(-c2cc3n(n2)CCC(=O)N3CCCC(=O)NCc2ccccc2Cl)c2ccccc21,109% (inactive)
19,COc1ccc(-c2csc3ncnc(Nc4ccc(OC)cc4OC)c23)cc1,64% (inactive)
20,CCOC(=O)c1cc(S(=O)(=O)NCc2ccc(Cl)cc2)[nH]n1,87% (inactive)

row,SMILES,survival
1,COc1ccc(CCNC(=O)c2c[nH]n3c(=O)c(Cc4ccccc4Cl)c(C)nc23)cc1OC,32% (active)
2,CCOC(=O)Cn1c(=O)c2c(nc3n2CCN3c2ccc(CC)cc2)n(C)c1=O,79% (inactive)
3,CCOC(=O)c1ccc(NC(=O)CN(Cc2ccc(C)cc2)S(=O)(=O)c2ccc(C)cc2)cc1,58% (inactive)
4,COc1ccc(S(=O)(=O)c2nnn(-c3cccc(Cl)c3)c2N)cc1,56% (inactive)
5,CCCSc1ncc(Cl)c(C(=O)Nc2ccc(CC)cc2)n1,42% (active)
6,CCOC(=O)CN(Cc1ccccc1)C(C(=O)NC1CCCCC1)c1ccc(C)cc1 (stereo not drawn),-3% (active)
7,CCc1ccc(CNCc2c(C(=O)O)n(Cc3ccc(C)cc3)c3cc(C)ccc23)cc1,14% (active)
8,Cc1ccc(-n2nc(CO)c(C(=O)NCc3cccs3)n2)cc1C,39% (active)
9,CCOc1ccc(C(=O)Oc2c(Sc3ccccc3)c(C)nn2C(C)(C)C)cc1OCC,57% (inactive)
10,COc1cc(NC(=O)Cn2ncc3c([nH]c4ccc(C)cc43)c2=O)cc(OC)c1OC,86% (inactive)
11,CCc1ccc(NC(=O)C(Cc2ccccc2)NS(=O)(=O)c2ccc3c(c2)c(=O)n(C)c(=O)n3C)cc1 (stereo not drawn),45% (active)
12,COc1ccccc1-c1nnc(SCC(=O)c2ccc(F)cc2)n1-c1ccccc1,6% (active)
13,CCN(Cc1ccccc1)C(=O)Cn1c(=O)n(-c2cccc(C)c2)c(=O)c2c1c1cc(OC)ccc1n2C,59% (inactive)
14,COc1ccc(NC(=O)C(NC(=O)/C=C\c2ccc3c(c2)OCO3)c2ccc(OC)cc2)cc1 (stereo not drawn),61% (inactive)
15,COc1ccc(C)cc1Nc1c2c(nc3nc(-c4cccs4)nn13)CCCC2,91% (inactive)
16,O=C(CN(CC1CCCO1)S(=O)(=O)c1ccc(S(=O)(=O)N2CCOCC2)cc1)Nc1ccccc1 (stereo not drawn),89% (inactive)
17,CCOC(=O)c1ccc(N2C(=O)c3n[nH]c(-c4ccco4)c3C2c2ccc(O)cc2)cc1 (stereo not drawn),40% (inactive)
18,O=C(Cn1c(=O)c2cc(Cl)ccc2n2nncc12)Nc1ccccc1,75% (inactive)
19,COc1cn(CC(=O)Nc2c(C)cc(C)cc2C)c(CN2CCCCC2)cc1=O,98% (inactive)
20,Cn1c(=O)c2c(nc(SCC(=O)Nc3ccc(F)cc3)n2Cc2ccccc2F)n(C)c1=O,140% (inactive)

row,SMILES,survival
1,Cc1ccc(CSc2nnc3[nH]c(=O)cc(C)n23)cc1,71% (inactive)
2,Cc1ccc(NC(=O)c2c(NC(=O)Cc3ccccc3)sc3c2CCCC3)cc1,28% (active)
3,CCCN(CCC)CC(O)Cn1cc(/C=C/C(=O)c2ccc(Br)cc2)c2ccccc21 (stereo not drawn),66% (inactive)
4,Clc1cccc(Nc2ncnc3c2nc2n3CCCCC2)c1,17% (active)
5,Cn1c(O)c(N=NC(=O)c2ccccc2)c2ccccc21,105% (inactive)
6,O=C(Nc1ccc2nn(-c3ccccc3)nc2c1)c1ccccc1,97% (inactive)
7,O=C(NCc1ccccc1)N(Cc1nc2ccccc2c(=O)[nH]1)C1CCCC1,52% (active)
8,O=C(Nc1cccc2cccnc12)c1ccccc1[N+](=O)[O-],68% (inactive)
9,O=C(NCC(c1ccco1)S(=O)(=O)c1cccs1)c1ccc(F)c(F)c1 (stereo not drawn),75% (inactive)
10,CCCNC(=O)C(C)n1nc(C)c2c(C)n(-c3ccccc3)nc2c1=O (stereo not drawn),102% (inactive)
11,COc1ccc(NC(=O)c2c(C)oc3ccc(O)c(CN4CCN(Cc5ccccc5)CC4)c23)cc1,56% (inactive)
12,Cc1cc(Nc2cc(Cl)ccc2C)n2nc(-c3ccccc3)nc2n1,49% (inactive)
13,O=C(O)CSc1nc2ccccc2nc1N1CCCCC1,56% (inactive)
14,Cn1c(=O)c2c(-c3ccccc3Br)n(Cc3ccccc3)cc2n(C)c1=O,88% (inactive)
15,Cc1ccc(CNC(=O)CN2CCN(Cc3ccc(F)cc3)C2=O)cc1,95% (inactive)
16,O=C(O)c1ccccc1C(=O)Nc1ccc(Br)c2cccnc12,49% (inactive)
17,COc1ccc(-c2nc(CSCC(=O)NCCc3ccc(C)cc3)c(C)o2)cc1OC,56% (inactive)
18,CCC(=O)N1CCc2cc(CNS(=O)(=O)c3ccc(NC(=O)CC(C)C)cc3)ccc21,86% (inactive)
